The values that follow come from PubChem BioAssay AID2018 (Sanford-Burnham Center for Chemical Genomics, 2009).

Hit rate of the full screen: of about 1,200 compounds, about 600 (50%) were called active. Rule as the data show it: active = inhibition above about 42%; inactive = the rest. The set was probably picked from earlier hits. The list shows a part of the results. Results with a measured potency or affinity are listed apart.

For the test, the target named is SUMO-conjugating enzyme UBC9 (Homo sapiens) (UniProt P63279). Nature of the test: SUMOylation inhibitor hit validation, confirmation, SUMOylation inhibitor project, biochemical, AlphaScreen (AID 2018). Conditions: AlphaScreen in vitro SUMOylation assay; at 35 µM; hits give high values. (In general: Bead proximity is the source of the signal in Alpha formats.)
SUMO-conjugating enzyme UBC9 (Homo sapiens), sequence (P63279 whole entry, looked up): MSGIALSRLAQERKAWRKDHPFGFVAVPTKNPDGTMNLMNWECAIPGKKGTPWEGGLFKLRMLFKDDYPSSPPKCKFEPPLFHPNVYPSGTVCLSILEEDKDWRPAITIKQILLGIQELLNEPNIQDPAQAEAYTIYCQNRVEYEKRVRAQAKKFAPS
One may read the inhibition as the change of the read-out against control, counted positive when it falls. For `Cc1cc(/C=C2\SC(=S)NC2=O)c(C)[nH]1`, the inhibition was 65.4% (active). Under `CC(=O)Nc1ccc(-c2nc3ccc(NC(C)=O)cc3o2)cc1` stands 25.1% (inactive); under `O=C(CNc1cccc2ccccc12)N/N=C/c1ccc(OC(=O)/C=C/c2ccco2)cc1`, 3.4% (inactive); under `COc1ccc(OC)c(/C=N/NC(=O)CCc2ccc(O)c(O)c2)c1`, 18.5% (inactive). With `CCOc1cc2c(C#N)c(N3CCNCC3)nc(N)c2c(N)n1`, the inhibition is 18.3% (inactive). Under `Cc1nnc(N/N=C\c2ccc(-c3ccccc3[N+](=O)[O-])o2)n1N` stands -4.6% (inactive); under `Cc1cccc(C(=O)O)c1NC(=O)c1ccc(F)cc1`, 2.9% (inactive); under `O=C(CNc1cccc2ccccc12)N/N=C/c1ccc([N+](=O)[O-])cc1`, -19.8% (inactive).

Regarding `COc1ccc(CNC(=O)c2c(N)n(CCCN3CCOCC3)c3nc4ccccc4nc23)cc1`, the inhibition was 3.3% (inactive).

In the case of `Oc1ccc(N=Cc2ccc(OCc3ccccc3)cc2)cc1`, the inhibition was 25.2% (inactive). As for `O=C(NC(=S)Nc1cccc2c(O)cccc12)c1ccccc1[N+](=O)[O-]`, the inhibition is 16.6% (inactive). As for `CCn1c(NC(=O)c2ccccc2)nc2ccccc21`, the figure is 73% (active); as for `Cn1nccc1NC(=O)Nc1cccc(Cl)c1`, 10.6% (inactive). Turning to `Nc1nnc(CC(=O)N/N=C/c2cc([N+](=O)[O-])cc(Br)c2O)s1`, the inhibition was 102% (active). For `COc1ccc(-c2csc(CCN3N=C(C)CC3=O)n2)cc1`, the inhibition is 53.9% (active). Regarding `S=c1[nH]nc(-c2ccncc2)n1/N=C/c1ccccc1Cl`, the inhibition was 20.2% (inactive). As for `NC(N)=N/N=C/c1cc([N+](=O)[O-])ccc1O`, the figure is -9.1% (inactive); as for `Cc1ccc(N=C2NC(=O)/C(=C\c3ccco3)S2)cc1`, 44.4% (active); as for `Cn1c(C(=O)NCC2CCCO2)cc2c(=O)n3ccccc3nc21` (configuration not stated), -2.8% (inactive). As for `Oc1ccc(NCc2ccc(OCc3ccccc3)cc2)cc1`, the figure is 61.8% (active). Under `COc1ccc(NCc2cc3ccccc3[nH]c2=O)cc1` stands 46.4% (active); under `O=c1oc2cc(O)ccc2cc1-c1ccc(F)cc1`, 15.5% (inactive); under `Cc1ccc(C2Nc3cccc4cccc(c34)N2)s1`, 71.9% (active).

Take `N#Cc1c(N)n(CCOC(=O)c2ccc(Cl)cc2)c2nc3ccccc3nc12`: the inhibition was -17.7% (inactive).

With `Oc1cccc2c(NC(=S)Nc3ccc(OC(F)F)cc3)cccc12`, the inhibition is 27.3% (inactive). For `Cc1ccc(Sc2cc(NCCCO)c([N+](=O)[O-])c3nonc23)cc1`, the inhibition was 35.8% (inactive). `O=C1C2C3C=CC(C3)C2C(=O)N1CNc1ccc(O)cc1` (configuration not stated): the inhibition is 92.9% (active).
